These results are taken from PubChem BioAssay (NCI).

SMILES strings stand for the structures. The panel holds about 79,000 compounds, 15% with a hit somewhere; the sample as a whole holds those more often. Unmarked numbers belong to inactive results. Activity calls are given as the source filed them. No stated cut-off is given here; in the data, active means growth inhibition above about 70%; inactive means the rest.

The first test can be described thus: NCI Yeast Anticancer Drug Screen. Data for the rad50 strain (AID 155).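 Further: 0% = growth of vehicle-only cultures of the same strain.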 To be noted: S. cerevisiae rad50 strain growth inhibition; at 50.0 µM; stronger effect = higher value. The method in brief: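 Readout: growth inhibition relative to vehicle-treated cultures. Compound exposure was carried out in a genetically defined yeast strain deficient in DNA damage repair.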
`COc1cc(/C=N/NC(=O)CN(C)C)cc(OC)c1N(CCCl)CCCl`: the growth inhibition is 8.85%.
On the same count and under the same terms, the value for `CCOP(=O)(O)C1CCCC(C)[N-]1.CCOP(=O)(O)C1CCCC(C)[N-]1.[Cu+2]` (stereo not drawn) was 49.4%; that for `NC(Cc1ccc(Cl)cc1)c1nn[nH]n1` (stereo not drawn) was -5.5%; that for `Cc1cc(C)[c]([Hg][Cl])c(C)c1` was 98.5% (active).
On the same count and under the same terms, the value for `[CH3][Sb]([CH3])([CH3])([I])[I]` was 20.4%; that for `C=C1CC2C3CC=C4CC(OC(C)=O)CCC4(C)C3CCC2(C)C1=O` (stereo not drawn) was 31.7%.
The same measure, in the same setting: the same measure for `CCCC(C)SP(=S)(SC(C)CCC)SC(C)CCC` (stereo not drawn): 4.1%; for `CCCC[S][Sn]([CH2]CCC)([CH2]CCC)[S]CCCC`: 95.8% (active).
As for `COP1(=S)OCC2CCC[C@@H]2O1` (stereo partly drawn), the growth inhibition is -19.5%.
Consider `CCOC(C(=O)O)(c1ccccc1)c1ccccc1`, for which the growth inhibition was -0.55%.
On the same count and under the same terms, the value for `NC(CP(=O)(O)O)C(=O)O` (stereo not drawn) was 0.4%; that for `CCC12C=CCN3CCC4(C(=C(C(=O)OC)C1)Nc1ccccc14)[C@H]32` (stereo partly drawn) was 6.7%.
On the same count and under the same terms, the same measure for `N#CCN(CC#N)[N+](=O)[O-]`: 6.8%; for `O=CNC(CSC(c1ccccc1)c1ccccc1)C(=O)O` (stereo not drawn): 0.25%; for `O=C(COc1ccccc1Cl)Nc1ccc[n+](Cc2ccc(S(=O)(=O)F)cc2)c1`: -20.9%.
Still for that read-out and setting: the value for `O=C1CCCN1CC#CCN1C[C@@H]2C3CCC(C3)[C@@H]2C1` was -2.8%.
As to `CC(=O)OC1CC2(O)C3CCC4CC(O)CCC4(C)C3CCC2(C)C1C1=CC(=O)OC1` (stereo not drawn), the growth inhibition was -11.1%.
Still for that read-out and setting: the same measure for `ClCCN(CCCl)c1ccc(/C=N/N=C2c3ccccc3-c3ccccc32)cc1`: -21.6%; for `O[C@H](c1ccccc1)[C@@H](c1ccccc1)N1CCCCC1`: -9.85%.
On the same count and under the same terms, the same measure for `C/C=C\CC1(C/C=C/C)C(=O)NC(=O)NC1=O`: 2.25%.
Take `Nc1ccc(Sc2ccc(N)cc2)cc1`: the growth inhibition was 15.5%.
Same read-out and setting: the same measure for `COc1ccc2c(c1OC(C)=O)-c1cc(OC(C)=O)cc3c1C(C2)N(C(=O)CN(CCCl)CCCl)CC3` (stereo not drawn): -6.4%; for `CCCCOP(=O)(Nc1ccc(Cl)cc1)OCCCC`: 99.3% (active); for `CC1C(C)(C)P(=O)(Oc2cccc3cccnc23)C1(C)C` (stereo not drawn): 83.3% (active).
Same read-out and setting: the same measure for `O=[N+]([O-])c1c(Cl)cc(Cl)c([N+](=O)[O-])c1Cl`: 15.6%; for `COc1ccc2c3c1OC1C(O)C=CC4C(C2)N(N=O)CCC341` (stereo not drawn): -3.2%; for `CC(C)C1C=Cc2ccccc21` (stereo not drawn): 13.8%.
Still for that read-out and setting: the value for `CCOC(=O)C(C#N)c1ccccc1` (stereo not drawn) was 22.3%; that for `C1CN2CCOC2O1` was -12.4%; that for `CCC(=O)OC1(c2ccccc2)CCN(CCC(O)c2ccccc2)CC1C` (stereo not drawn) was -14.9%.
In the case of `S=P(Oc1cc(Cl)c(Cl)cc1Cl)(N1CCOCC1)N1CCOCC1`, the growth inhibition was 37.1%.
Same read-out and setting: the value for `CC1CCC2C(C)C3C(CC4C5CCC6CC(O)CCC6(C)C5CCC43C)N2C1` (stereo not drawn) was 17.1%.
The same measure, in the same setting: the same measure for `CCCCCCCCCCC(=O)O`: 0.25%.
On the same count and under the same terms, the value for `Oc1ccccc1C=NCCN=Cc1ccccc1O` was -15.2%; that for `C=C1[C@@H](C)[C@H]2[C@H](Cc3ccccc3)NC(=O)[C@]23OC(=O)/C=C/[C@H](O)CCC[C@@H](C)C/C=C/[C@H]3[C@@H]1O` was 53.4%; that for `O=C/C=C/c1ccco1` was 17.4%.
Regarding `CC(C)c1cc(C(C)C)c(S(=O)(=O)N=[N+]=[N-])c(C(C)C)c1`, the growth inhibition is 12.6%.
On the same count and under the same terms, the value for `N#CC(C#N)=Cc1ccccc1O` was -8.35%; that for `CC(C)c1cc2c(cc1O)C1(C)CCCC(C)(C)C1=CC2=O` (stereo not drawn) was -1.65%.

The next test is described as follows: NCI Yeast Anticancer Drug Screen. Data for the mec2-1 strain (AID 157). To be noted: S. cerevisiae mec2-1 strain, at 50.0 µM, stronger effect = higher value. The method in brief: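 Growth inhibition is read against vehicle-treated controls after compound exposure of the mec2-1 yeast strain, which is defective in DNA damage repair or cell cycle control.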
Turning to `COc1cc(/C=N/NC(=O)CN(C)C)cc(OC)c1N(CCCl)CCCl`, the growth inhibition was 10.4%.
The same measure, in the same setting: the value for `CCOP(=O)(O)C1CCCC(C)[N-]1.CCOP(=O)(O)C1CCCC(C)[N-]1.[Cu+2]` (stereo not drawn) was 33.6%.
Turning to `NC(Cc1ccc(Cl)cc1)c1nn[nH]n1` (stereo not drawn), the growth inhibition is 1.25%.
For `Cc1cc(C)[c]([Hg][Cl])c(C)c1`, the growth inhibition was 98.7% (active).
Still for that read-out and setting: the value for `[CH3][Sb]([CH3])([CH3])([I])[I]` was -14.1%.
Same read-out and setting: the value for `C=C1CC2C3CC=C4CC(OC(C)=O)CCC4(C)C3CCC2(C)C1=O` (stereo not drawn) was 13.8%; that for `CCCC(C)SP(=S)(SC(C)CCC)SC(C)CCC` (stereo not drawn) was -11.3%.
With `CCCC[S][Sn]([CH2]CCC)([CH2]CCC)[S]CCCC`, the growth inhibition was 92.3% (active).
Still for that read-out and setting: the value for `COP1(=S)OCC2CCC[C@@H]2O1` (stereo partly drawn) was -26.4%; that for `CCOC(C(=O)O)(c1ccccc1)c1ccccc1` was 22.2%; that for `NC(CP(=O)(O)O)C(=O)O` (stereo not drawn) was 5.7%.
For the compound `CCC12C=CCN3CCC4(C(=C(C(=O)OC)C1)Nc1ccccc14)[C@H]32` (stereo partly drawn), the growth inhibition was 6%.
Same read-out and setting: the value for `N#CCN(CC#N)[N+](=O)[O-]` was -4.95%.
The same measure, in the same setting: the value for `O=CNC(CSC(c1ccccc1)c1ccccc1)C(=O)O` (stereo not drawn) was -5.55%; that for `O=C(COc1ccccc1Cl)Nc1ccc[n+](Cc2ccc(S(=O)(=O)F)cc2)c1` was -21.2%; that for `O=C1CCCN1CC#CCN1C[C@@H]2C3CCC(C3)[C@@H]2C1` was -8.5%.
Take `CC(=O)OC1CC2(O)C3CCC4CC(O)CCC4(C)C3CCC2(C)C1C1=CC(=O)OC1` (stereo not drawn): the growth inhibition was -19.9%.
Same read-out and setting: the value for `ClCCN(CCCl)c1ccc(/C=N/N=C2c3ccccc3-c3ccccc32)cc1` was -7.05%; that for `O[C@H](c1ccccc1)[C@@H](c1ccccc1)N1CCCCC1` was -11.9%; that for `C/C=C\CC1(C/C=C/C)C(=O)NC(=O)NC1=O` was -7.45%.
Still for that read-out and setting: the same measure for `Nc1ccc(Sc2ccc(N)cc2)cc1`: 0.35%; for `COc1ccc2c(c1OC(C)=O)-c1cc(OC(C)=O)cc3c1C(C2)N(C(=O)CN(CCCl)CCCl)CC3` (stereo not drawn): -6%.
The same measure, in the same setting: the same measure for `CCCCOP(=O)(Nc1ccc(Cl)cc1)OCCCC`: 99.7% (active); for `CC1C(C)(C)P(=O)(Oc2cccc3cccnc23)C1(C)C` (stereo not drawn): 64.7%.
As to `O=[N+]([O-])c1c(Cl)cc(Cl)c([N+](=O)[O-])c1Cl`, the growth inhibition is 5.25%.
On the same count and under the same terms, the same measure for `COc1ccc2c3c1OC1C(O)C=CC4C(C2)N(N=O)CCC341` (stereo not drawn): 9.6%; for `CC(C)C1C=Cc2ccccc21` (stereo not drawn): 1.85%.
The same measure, in the same setting: the same measure for `CCOC(=O)C(C#N)c1ccccc1` (stereo not drawn): 19.1%; for `C1CN2CCOC2O1`: 15.2%; for `CCC(=O)OC1(c2ccccc2)CCN(CCC(O)c2ccccc2)CC1C` (stereo not drawn): -1.45%.
Still for that read-out and setting: the same measure for `S=P(Oc1cc(Cl)c(Cl)cc1Cl)(N1CCOCC1)N1CCOCC1`: 8.85%.
As for `CC1CCC2C(C)C3C(CC4C5CCC6CC(O)CCC6(C)C5CCC43C)N2C1` (stereo not drawn), the growth inhibition was 23.4%.
The same measure, in the same setting: the value for `CCCCCCCCCCC(=O)O` was -2.2%; that for `Oc1ccccc1C=NCCN=Cc1ccccc1O` was -11.6%; that for `C=C1[C@@H](C)[C@H]2[C@H](Cc3ccccc3)NC(=O)[C@]23OC(=O)/C=C/[C@H](O)CCC[C@@H](C)C/C=C/[C@H]3[C@@H]1O` was 25.8%.
With `O=C/C=C/c1ccco1`, the growth inhibition was -14.3%.
Still for that read-out and setting: the same measure for `CC(C)c1cc(C(C)C)c(S(=O)(=O)N=[N+]=[N-])c(C(C)C)c1`: -0.8%; for `N#CC(C#N)=Cc1ccccc1O`: -2.35%.
Still for that read-out and setting: the value for `CC(C)c1cc2c(cc1O)C1(C)CCCC(C)(C)C1=CC2=O` (stereo not drawn) was -28.9%.
